NTR1 ag = NTR1 (human) agonism; P30989; NTR1-U2OS beta-arrestin-GFP spot imaging, agonist mode; activation, % at 20 µM; 0.17% of 330,000 active;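 active = activation at or above 40% of the spot to cytoplasm intensity ratio, with at least 20 cells analyzed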;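 note: 0% = DMSO without peptide and 100% = 100 nM NTR1 peptide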
B2AR ag = human beta-2 adrenergic receptor agonism by FAP | response, % (no concentration beside the values) | AID 504454 | 0.43% of 340,000 active | Am2.2-beta2AR cells, FAP receptor internalization, flow cytometry | P07550;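 active = response above a set limit, near 3 SD of response in nonfluorescent compounds, cut at about 42% in these data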
m5-HT2A agonist = activates the mouse 5-HT2A serotonin receptor; P35363; CHO-K1 mHTR2A beta-arrestin complementation, luminescence; percent of 30 µM serotonin response; activation, % at 7.6 µM; 0.66% of 360,000 active;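 active = activation above a run cutoff, the mean activation of all tested compounds plus 3 SD, cut at about 14% in these data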;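 note: 0% = plate median of compound wells and 100% = 30 µM serotonin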
ABHD5 PLIN5 PPI = blocks binding of human ABHD5 to perilipin-5 | Q00G26+Q8WTS1 | Split G. princeps luciferase complementation, luminescence, 4 h | inhibition, % at 4 µM | 0.78% of 360,000 active | AID 602281;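 active = inhibition above the mean inhibition across every tested compound plus 3 SD, cut at about 22% in these data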;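 note: 0% = DMSO only wells and the 100% control is not disclosed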
Exocytosis inh = lytic granule exocytosis inhibition; TALL-104 LAMP-1 surface exposure, flow cytometry; cells stimulated with thapsigargin and PMA; inhibition, % at 10 µM; 0.66% of 360,000 active;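 active = inhibition above about 55%, limit read from the data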
NTR1 ag confirm = NTR1 (human) agonism, confirmed | activation, % at 20 µM | 38% of 480 active | shares compounds with NTR1 ag | NTR1-U2OS beta-arrestin-GFP translocation imaging;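 active = mean activation at 20 µM of at least 40%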;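 note: 0% = DMSO without peptide and 100% = 100 nM NTR1 peptide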
Starred values were filed as active, the others as inactive; / = no result given. Hits are enriched below; roughly 2.3% of the tested compounds scored in any of these assays.

SMILES	NTR1 ag	B2AR ag	m5-HT2A agonist	ABHD5 PLIN5 PPI	Exocytosis inh	others
C#CCN(CC=C)C(=O)c1ccc2nc(C3CCCCC3)oc2c1	1	-5	-1	-1	-10
O=C(Cc1cccs1)Nc1nc(-c2ccc(F)c(F)c2)cs1	52*	10	8	-3	15	NTR1 ag confirm=-2
Cc1cc(C2(c3ccc(O)c(C)c3)OC(=O)c3ccccc32)ccc1O	5	-2	-4	-7	0
CC(C)CN(C(=O)c1cccc(F)c1)c1c(N)n(CC(C)C)c(=O)[nH]c1=O	42*	5	-4	2	-4	NTR1 ag confirm=-1
CCC(COC)Oc1cc(NCc2ccccc2)c2ncn(C(C)C)c2c1 (stereo not drawn)	44*	4	10	-9	-7	NTR1 ag confirm=9
CCOc1ccc(-c2nn(-c3ccccc3)cc2/C=C2\SC(N)=NC2=O)cc1C	18	59*	11	8	1
COc1ccccc1C(CNC(=O)C(CCSC)NC(=O)c1ccccc1Cl)N1CCCC1 (stereo not drawn)	/	-4	-15	15	2
COc1ccc(NC(=O)Cn2c(=O)n(-c3ccc(OC)cc3OC)c(=O)c3c(C)c(C)sc32)cc1	0	0	-1	-1	2
Cc1nc(Cn2c3ccc(NC(=S)NC4CCCCC4)cc3c(=O)n2C)cs1	/	/	6	1	-5
COCc1c(C(=O)OCC(=O)c2c(N)n(CC(C)C)c(=O)n(C)c2=O)oc2ccccc12	2	9	-1	0	-5
O=C(COC(=O)/C=C/c1ccc(Cl)cc1)NC1CCCCCC1	-1	44*	1	3	-1
O=C(/C=C/c1ccccc1)N/C(=C/c1ccccc1)C(=O)N1CCCCC1	-4	0	3	2	1
Cc1noc(C)c1C(=O)Nc1c(F)cc(F)cc1Br	0	-3	1	-2	0
O=S(=O)(NCCC1=CCCCC1)c1ccc(Br)cc1	3	2	-6	-9	0
CCN1C(=O)[C@H]2[C@@H](c3ccc(Cl)cc3)N3C(=O)CN(CCOC)C(=O)[C@@]3(C)[C@H]2C1=O	3	2	14	5	-2
COc1cc(C(=O)N/N=C/c2ccc(OC(=O)c3cccc(C)c3)cc2)ccc1O	52*	5	-4	-8	-11	NTR1 ag confirm=15
CCC1OC(C)Cc2[nH][nH]c(=O)c21 (stereo not drawn)	/	/	6	-11	-2
Cc1cc(Br)cn2c(Cc3ccccc3)c(-c3cccc(Br)c3)nc12	/	/	2	-7	10
CCOC(=O)c1c(C)[nH]c(C(=O)OCC(=O)Nc2sccc2C(N)=O)c1C	44*	25	7	-2	16	NTR1 ag confirm=41*
Oc1ccc(-c2nc3c4c(ncn3n2)-c2ccccc2CC42CCCC2)cc1	46*	25	-2	0	8	NTR1 ag confirm=32
Clc1ccc(C2=Nn3c(nnc3-c3cc(-c4ccccc4)n[nH]3)SC2)cc1	47*	17	1	-2	-2	NTR1 ag confirm=48*
Cc1cc(Cl)ccc1NC(=S)NCC(O)c1ccccc1 (stereo not drawn)	0	14	10	-8	4
O=[N+]([O-])c1ccc(Nc2c3ccccc3nc3ccccc23)cc1	44*	-6	3	-8	11	NTR1 ag confirm=10
Cc1ccc(CNC(=O)Cn2cnc(S(=O)(=O)N3CCC(C)CC3)c2)o1	2	-26	9	22*	0
CN(C(=O)c1cccc(NC(=O)Cc2cccc(NC(=O)C3CCN(C(=O)C4CC4)CC3)c2)c1)C1CC1	/	1	0	-2	-1
SMILES	NTR1 ag	B2AR ag	m5-HT2A agonist	ABHD5 PLIN5 PPI	Exocytosis inh	others
CCOC(=O)c1sc(Nc2nc3c(OC)cccc3s2)nc1C	55*	11	4	1	21	NTR1 ag confirm=26
CNC(=O)c1cc(Oc2ccc(NC(=O)Nc3ccc(Cl)c(C(F)(F)F)c3)cc2)ccn1	43*	15	-15	-11	/	NTR1 ag confirm=48*
C=CCNc1nc(N2CCCCC2)c(C#N)c2c1CN(Cc1ccccc1)CC2	12	21	39*	-28	-1
O=C(Nc1ccc2nc(-c3ccco3)c(-c3ccco3)nc2c1)N1CCCCCC1	0	/	/	/	/
COc1ccc(-n2ncc3c(N4CCN(Cc5ccccc5)CC4)ncnc32)cc1	67*	10	-2	2	23	NTR1 ag confirm=56*
C#CCNC(=O)C1=C[C@H](c2ccc(Br)cc2)C[C@H](OCCCCO)O1	-3	-2	-1	5	-3
COc1nc(OC)nc(N2CCC(NC(=O)C(Cc3cccc(OC)c3OC)NC(C)=O)CC2)n1 (stereo not drawn)	2	3	3	7	-6
COc1ccccc1CNC(=O)CN(c1ccc(C)cc1)S(=O)(=O)c1c(C)n[nH]c1C	-1	0	1	7	-2
O=C1/C(=N/n2cnnc2)c2ccccc2N1Cc1ccccc1	27	/	/	/	/
O=C(Nc1cccc(S(=O)(=O)N2CCCCC2)c1)c1ccc2c(=O)n3c(nc2c1)CCCCC3	43*	8	1	3	1	NTR1 ag confirm=26
N#C/C(=C\c1cn[nH]c1-c1ccc(Cl)cc1)C(=O)NCc1ccccc1	43*	14	-5	3	1	NTR1 ag confirm=9
COc1ccc(-c2cc(C(=O)NC(C)c3ccccn3)c3ccccc3n2)cc1OC (stereo not drawn)	-1	8	20*	0	-1
CC(C)(C)OC(=O)COc1cc(OCC(=O)OC(C)(C)C)c2c(=O)cc(-c3ccccc3)oc2c1	53*	-5	-7	6	-3	NTR1 ag confirm=16
O=C1C(Nc2ccccc2)=C/C(=N/S(=O)(=O)c2cccs2)c2ccccc21	/	49*	-1	4	75*
O=C(CCc1nnc2ccc(NCc3ccco3)nn12)Nc1ccc(F)cc1F	-1	0	2	1	15
CCN1CCN(Cc2ccc(NC(=O)c3ccc(C)c(NC(=O)c4ccno4)c3)cc2C(F)(F)F)CC1	-1	10	-8	-2	-2
Cn1c(=S)oc2ccccc21	0	-9	0	6	-8
N=c1c(-c2nc3ccccc3[nH]2)cc(C(=O)c2cccs2)nn1-c1ccccc1	52*	-1	0	3	19	NTR1 ag confirm=-1
COc1ccccc1CCNC(=O)CN1C(=O)c2ccccc2S1(=O)=O	4	-1	1	7	4
[N-]=[N+]=NC(c1ccccc1)C(NC(=O)c1cc(C(F)(F)F)cc(C(F)(F)F)c1)c1ccccc1 (stereo not drawn)	/	/	7	-6	1

Source: PubChem (several laboratories)
